Screen size: about 1,400 compounds; about 45 (3%) were called active. A selection follows. Entries with a potency or affinity are not part of this list. Values without a mark were called inactive.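 How the source made its calls: active means half-maximal dose of signal decrease from fit no higher than ten times the top valid tested dose; inconclusive means fit invalid, or curve flat with 30 to 70% inhibition; inactive means the rest.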
The compounds below were run against Lysine-specific demethylase 4A (Homo sapiens) (UniProt O75164) (assay: JMJD2A histone demethylase inhibitors, dose response, selectivity assay for GASC-1 inhibitor project, biochemical, DELFIA europium, cherry-picked samples (AID 488840;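 further: europium signal reports the dimethyl H3K9 product detected by antibody so inhibitors lower it; 0% = median of neutral control wells and -100% = median of positive control wells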)). Conditions: GST-JMJD2A(1-420) H3K9me3 demethylation; series mostly up to 6 µM; activity change, negative = inhibition: at the top concentration.
Chain of Lysine-specific demethylase 4A (Homo sapiens) (O75164 whole entry, looked up): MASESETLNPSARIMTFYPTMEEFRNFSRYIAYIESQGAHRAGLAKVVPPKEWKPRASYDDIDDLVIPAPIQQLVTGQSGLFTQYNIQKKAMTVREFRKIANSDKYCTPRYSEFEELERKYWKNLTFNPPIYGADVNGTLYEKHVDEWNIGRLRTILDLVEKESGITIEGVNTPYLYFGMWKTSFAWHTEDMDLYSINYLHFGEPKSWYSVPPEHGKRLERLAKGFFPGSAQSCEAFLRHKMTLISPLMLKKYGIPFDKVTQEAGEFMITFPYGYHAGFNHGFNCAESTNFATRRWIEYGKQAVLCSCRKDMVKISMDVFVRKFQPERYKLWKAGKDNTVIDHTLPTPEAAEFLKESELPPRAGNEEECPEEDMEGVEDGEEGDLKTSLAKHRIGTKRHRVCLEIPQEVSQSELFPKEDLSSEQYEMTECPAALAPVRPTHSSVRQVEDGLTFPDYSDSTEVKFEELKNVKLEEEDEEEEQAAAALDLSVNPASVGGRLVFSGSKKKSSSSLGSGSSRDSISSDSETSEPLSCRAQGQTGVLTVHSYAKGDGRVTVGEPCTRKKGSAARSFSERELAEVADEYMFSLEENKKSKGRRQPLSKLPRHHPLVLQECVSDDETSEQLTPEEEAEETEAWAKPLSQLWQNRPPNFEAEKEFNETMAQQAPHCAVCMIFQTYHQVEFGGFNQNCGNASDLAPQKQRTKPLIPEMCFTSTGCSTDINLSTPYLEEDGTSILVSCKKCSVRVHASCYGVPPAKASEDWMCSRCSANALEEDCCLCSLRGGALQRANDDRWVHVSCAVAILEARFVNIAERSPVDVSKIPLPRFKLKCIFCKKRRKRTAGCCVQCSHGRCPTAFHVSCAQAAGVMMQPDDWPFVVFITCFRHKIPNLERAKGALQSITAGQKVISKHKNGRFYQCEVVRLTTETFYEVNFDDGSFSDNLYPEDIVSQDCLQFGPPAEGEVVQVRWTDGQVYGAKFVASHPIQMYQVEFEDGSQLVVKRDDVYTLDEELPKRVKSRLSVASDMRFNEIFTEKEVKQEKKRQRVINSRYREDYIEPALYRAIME
For `COC(=O)C1=C(C)OC(N)=C(C#N)C1c1cc2cccc(C)c2nc1Cl` (stereo not given), the “activity change, negative = inhibition” value was 3.92%. For `CC(C)=CC(=O)O[C@@H]1Cc2c(ccc3ccc(=O)oc23)OC1(C)C`, the “activity change, negative = inhibition” value was -0.336%. With `c1ccc2c(c1)ccc1nnc(-c3ccc4c(c3)OCO4)n12` the “activity change, negative = inhibition” value was 3.37%. With `CS(=O)(=O)N(CC(=O)N1CCCCCC1)c1ccccc1` the “activity change, negative = inhibition” value was -5.65%. `C[C@H](CO)N1C[C@H](C)[C@@H](CN(C)Cc2ccncc2)Oc2c(NC(=O)Cc3ccccc3)cccc2C1=O` was tested, and the “activity change, negative = inhibition” value was 5.08%. With `O=C(Nc1cccnc1)c1ccc2c(c1)C(=O)N(Cc1cccnc1)C2=O` the “activity change, negative = inhibition” value was -1.63%. For `CCOC(=O)CSc1nc2sc(C)c(C)c2c(=O)[nH]1`, the “activity change, negative = inhibition” value was -5.03%. With `Cn1c(=O)c(-c2ccccc2)nn2c3ccccc3nc12` the “activity change, negative = inhibition” value was -0.768%. `Cc1ccc(Nc2c(-c3ccccn3)nc3cc(C)ccn23)cc1` was tested, and the “activity change, negative = inhibition” value was -3.14%. In the case of `c1ccc(-c2nc(-c3ccco3)cs2)nc1`, the “activity change, negative = inhibition” value is reported as 1.76%. In the case of `Clc1ccccc1Cn1nnc2c(NCCN3CCOCC3)ncnc21`, the “activity change, negative = inhibition” value is reported as -12%. With `Cc1ccc(NC(=O)c2cccc3c2C(=O)N(C2CCCCC2)C3)c(C)c1` the “activity change, negative = inhibition” value was -3.71%. With `Cc1ccc(S(=O)(=O)Nc2ccc3c(c2)C(=O)N([C@H](C)CO)C[C@H](C)[C@@H](CN(C)Cc2ccc(-c4ccccc4)cc2)O3)cc1` the “activity change, negative = inhibition” value was 20.7%. In the case of `Cc1nn(C)c(N)c1C(O)(c1nccn1C)C(F)(F)F` (stereo not given), the “activity change, negative = inhibition” value is reported as 7.95%. In the case of `O=C(NCC(c1ccco1)N1CCCCC1)c1ccc(OCc2ccccc2)cc1` (stereo not given), the “activity change, negative = inhibition” value is reported as -0.883%. `CCOC(=O)Cc1csc(NC(=O)COc2cccc(C)c2)n1` was tested, and the “activity change, negative = inhibition” value was -2.61%. In the case of `Cc1ccccc1-n1nc(C)c2cc(C(=O)N3CCN(S(=O)(=O)c4ccc(F)cc4)CC3)sc21`, the “activity change, negative = inhibition” value is reported as -3.6%. For `Cc1cccc(-c2noc(CCC(=O)NC3CCCC3)n2)c1`, the “activity change, negative = inhibition” value was -1.01%. For `COc1ccc(CN2CCCCC2C)c(C)c1C` (stereo not given), the “activity change, negative = inhibition” value was 2.39%. With `CC(C)CCN(C(=O)C1=COCCO1)c1c(N)n(Cc2ccccc2)c(=O)[nH]c1=O` the “activity change, negative = inhibition” value was -0.136%. For `Cn1c(=O)[nH]c(=O)c2c1nc(NCCCO)n2Cc1ccc(F)cc1`, the “activity change, negative = inhibition” value was 1.84%. `COC(=O)COc1ccc(Oc2cc(C)nc(SC)n2)nn1` was tested, and the “activity change, negative = inhibition” value was -1.19%. For `Cc1ccc2c(c1)N(CC(=O)NCC1CCCO1)C(=O)C(C(C)C)O2` (stereo not given), the “activity change, negative = inhibition” value was 5%. With `C=CCn1c(N)c(-c2nc3ccccc3n2C)sc1=S` the “activity change, negative = inhibition” value was 3.81%. With `COc1ccc(C(=O)N2CCCC(c3nc(-c4ccc(OC)c(OC)c4)no3)C2)c(OC)c1` (stereo not given) the “activity change, negative = inhibition” value was -2.52%. With `O=C(NCCCN1CCOCC1)c1cccc(S(=O)(=O)N2CCc3ccccc3C2)c1` the “activity change, negative = inhibition” value was 0.16%. For `O=C(Nc1cc(S(=O)(=O)N2CCOCC2)ccc1N1CCCC1)c1ccc(F)cc1`, the “activity change, negative = inhibition” value was 3.87%. `O=C(COC(=O)c1cccc(S(=O)(=O)NCc2ccccc2)c1)Nc1ccccc1OC(F)F` was tested, and the “activity change, negative = inhibition” value was 0.665%. In the case of `c1coc(CSCc2cn3cccnc3n2)c1`, the “activity change, negative = inhibition” value is reported as 5.39%. For `COC(=O)[C@]1(C)N[C@H](CN(C)C(=O)Nc2ccc(F)cc2)[C@@H]2C(=O)N(C)C(=O)[C@@H]21`, the “activity change, negative = inhibition” value was -4.71%. With `Cc1cccc(NC(=O)C2CCCN(S(=O)(=O)c3c(C)nn(C)c3C)C2)n1` (stereo not given) the “activity change, negative = inhibition” value was -2.26%. In the case of `CN(C(=O)c1ccc(Cl)c([N+](=O)[O-])c1)C1(C)CCS(=O)(=O)C1` (stereo not given), the “activity change, negative = inhibition” value is reported as 1.09%. For `O=C1NC(=S)N/C1=C/c1cc2c(cc1[N+](=O)[O-])OCO2`, the “activity change, negative = inhibition” value was 3.33%. In the case of `N#CC1(NC(=O)Cn2ncc(Cl)c(Cl)c2=O)CCCCC1`, the “activity change, negative = inhibition” value is reported as 0.808%. In the case of `CCOC(=O)C1=C(C)N(C)C(C)=C(C(=O)OCC)C1c1cccnc1`, the “activity change, negative = inhibition” value is reported as 13.7%. For `COc1cccc(CNC(=O)c2cc3c(cc2Cl)N2CCCCCC2=NS3(=O)=O)c1`, the “activity change, negative = inhibition” value was -0.22%. In the case of `C#CCOCCOCCOCCNc1nc(N2CCN(C(=O)CCCCCCCCCCNC(=O)[C@H]([C@@H](C)CC)n3cc(CCCCN=C(N)N)nn3)CC2)nc(N2CCN(C(=O)CCCCCCCCCCNC(=O)[C@H](CCCCN)n3cc(C)nn3)CC2)n1`, the “activity change, negative = inhibition” value is reported as 4.37%. `C#CCOCCOCCOCCNc1nc(N2CCN(C(=O)CCCCCCCCCCNC(=O)[C@H](CCCCN)n3cc(CCO)nn3)CC2)nc(N2CCN(C(=O)CCCCCCCCCCNC(=O)[C@H](CCCCN)n3cc(C[C@@H](C)CC)nn3)CC2)n1` was tested, and the “activity change, negative = inhibition” value was 21.3%. With `O=C1C=C(NCc2ccc3c(c2)OCO3)CC(c2ccccc2)C1` (stereo not given) the “activity change, negative = inhibition” value was 8.95%. For `Cc1cc(C(F)(F)F)nn1C(=O)c1cccnc1Cl`, the “activity change, negative = inhibition” value was -3.32%. For `O=C(NCCCNCCCNC(=O)c1ccc(/C=N/O)nc1)c1ccc(/C=N/O)nc1`, the “activity change, negative = inhibition” value was 14%. For `COC(=O)CSC1=C(C#N)C(c2ccsc2)CC(=O)N1` (stereo not given), the “activity change, negative = inhibition” value was 0.445%. In the case of `COc1ccc(N2C(=O)CSC23CCCCC3)cc1`, the “activity change, negative = inhibition” value is reported as 1.88%. In the case of `Cc1cccnc1Nc1nc(-c2ccc(O)cc2)cs1`, the “activity change, negative = inhibition” value is reported as 4.45%. For `COc1ccc(/C=C(/C(=O)NCc2ccccc2)c2ccccc2)cc1`, the “activity change, negative = inhibition” value was -0.518%. In the case of `Cc1cccc(NC(=S)N2CCN(Cc3ccc4c(c3)OCO4)CC2)c1C`, the “activity change, negative = inhibition” value is reported as -13%. With `CC1(C)[N+]([O-])=C2C(=[N+]([O-])C1(C)C)c1ccccc1/C2=N\O` the “activity change, negative = inhibition” value was -8.61%. `O=C1NCCN1CCNS(=O)(=O)c1ccccc1[N+](=O)[O-]` was tested, and the “activity change, negative = inhibition” value was -0.557%. In the case of `Cc1ccc(NC(=O)COC(=O)c2ccco2)cc1S(=O)(=O)N1CCOCC1`, the “activity change, negative = inhibition” value is reported as -1.17%. `Cc1ccc(/C=N/NC(=O)c2ccc(C(=O)N/N=C/c3ccc(C)s3)o2)s1` was tested, and the “activity change, negative = inhibition” value was 2.44%.

Reference: PubChem BioAssay AID488840 (Broad Institute, 2010)
